The text below walks through data of PubChem BioAssay AID504329 (Southern Research Specialized Biocontainment Screening …, 2011).

The campaign covered roughly 340,000 compounds. About 1,000 (0.29%) were called active. Not all results are given here. Entries with a potency or affinity are not part of this list. Unmarked numbers belong to inactive results. Rule as the data show it: inconclusive = inhibition above about 27% without an active follow-up result; inactive = below that.

The assay in a line: NS1A inhibition, H1N1 influenza, cell based functional assay (AID 504329). Particulars: percent inhibition, at 12.5 µM, stronger effect = higher value.
As for `COc1ccc([C@@H]2CC=C(C(=O)O)[C@H](c3ccccc3)N2S(=O)(=O)c2ccccc2C)cc1`, the inhibition was -3.46%. In the case of `COc1ccc(/C=N/S(=O)(=O)c2cccs2)cc1` it was 4.61%; in that of `COc1ccc(-c2nsc3c(SCc4ccccc4)ncnc23)cc1`, -10.6%. Under `COc1cc(-c2cc(=O)c3ccccc3o2)ccc1O` stands -19%; under `Cc1cc2oc(=O)cc(-c3cc4ccccc4o3)c2cc1O`, -6.82%. Under `COc1ccc(OC)c(-c2oc3ccccc3c(=O)c2O)c1` stands -8.28%; under `O=c1cc2oc3cc(O)c(O)cc3c(-c3ccccc3O)c-2cc1O`, 4.83%.

For the molecule `O=c1cc2oc3cc(O)c(O)cc3c(-c3ccccc3[N+](=O)[O-])c-2cc1O`, the inhibition is 20.1%. In the case of `Cc1ccccc1-c1cc(=O)c2c(O)cccc2o1` it was -13.3%. In the case of `COc1c(O)cc2oc(-c3ccc(O)c(O)c3)cc(=O)c2c1O` it was 2.55%. In the case of `COc1ccc2c(=O)cc(-c3ccccc3F)oc2c1` it was -4.71%. Regarding `CCCC(OC(=O)CC1Sc2ccccc2NC1=O)C(=O)NCc1ccco1` (stereo not given), the inhibition was 4.36%. Under `N#Cc1cc(-c2ccccc2)oc1NC(=O)c1ccccc1` stands 0.56%. As to `COc1ccc(N2CCN(C(=O)c3ccc(S(=O)(=O)NCc4ccco4)cc3)CC2)cc1`, the inhibition was 6.25%. Under `COc1cccc(N=Nc2ccc3cccnc3c2O)c1` stands 6.02%; under `COc1ccc(N=Nc2ccc3ccccc3c2)c(O)c1`, 25.1%.

For `Cc1ccc(C(=O)NNC(=O)c2ccc3ccccc3c2O)cc1`, the inhibition is -5%. Turning to `Cc1ccc(N=Nc2[nH]c3ccccc3c2O)cc1`, the inhibition was -4.85%. Under `CCOn1c(=O)c(-c2ccc(F)cc2)[n+]([O-])c2ccccc21` stands -9.53%. Take `O=C(COc1ccc(Cl)cc1)NCc1nnc(SCC(=O)Nc2ccc(F)cc2F)o1`: the inhibition was 12.3%.

As to `O=C1N2CCSC2=NC1(Nc1nccs1)C(F)(F)F` (stereo not given), the inhibition was -5.52%. Consider `COC(=O)c1ccccc1S(=O)(=O)N(CCCN1CCOCC1)Cc1cccs1`, for which the inhibition is 18.3%.

With `COc1cccc(C2C(C#N)=C(N)N(N(C)C)C3=C2C(=O)CCC3)c1` (stereo not given), the inhibition was -18.6%. In the case of `Cn1c(CNc2ccccc2)nc2ccccc21` it was -15.8%. On to `Cc1ccc(NCc2nc3ccccc3n2C)cc1`, for which the inhibition was 3.76%. In the case of `O=C(Cn1cnc([N+](=O)[O-])n1)N/N=C/c1cccc2ccccc12` it was 5.61%. Under `Cc1cc([N+](=O)[O-])nn1Cc1ccc(C(=O)N/N=C/c2ccc(O)cc2O)cc1` stands 2.59%; under `Cc1ccccc1/C=N/NC(=O)Cn1cnc([N+](=O)[O-])n1`, 0.54%; under `O=C(Cn1cnc([N+](=O)[O-])n1)N/N=C/c1cccc(Cl)c1`, -19.4%. In the case of `Cc1cc([N+](=O)[O-])nn1CC(=O)N/N=C/c1ccccc1O` it was 13.7%; in that of `COc1ccccc1/C=N/NC(=O)Cn1cnc([N+](=O)[O-])n1`, 2.27%.

With `O=C(Cn1cnc([N+](=O)[O-])n1)N/N=C/c1ccc2ccccc2c1`, the inhibition is -2.51%.

Take `O=C(CCCn1cnc([N+](=O)[O-])n1)Nc1cc(Cl)ccc1O`: the inhibition was -2.62%.

In the case of `CCN(CC)S(=O)(=O)c1ccc(Cl)c(NC(=O)COc2ccc3c(C)cc(=O)oc3c2)c1`, the inhibition was 15.6%.

On to `CC(=O)c1cccc(NC(=O)CSc2ccc(-c3sc(C)nc3C)nn2)c1`, for which the inhibition is -5.12%. Take `Cc1ccccc1NC(=O)/C(C#N)=C/c1ccc[nH]1`: the inhibition is -10.5%.

In the case of `COC(=O)c1ccc(N2CCN(C)CC2)c(NC(=O)COc2ccccc2)c1`, the inhibition was 4.25%. Under `COc1ccc(-c2noc(Cn3cc(S(=O)(=O)N4CCCC4)ccc3=O)n2)cc1` stands -10.2%; under `Cc1ccc(/C=N/n2c(-c3ccc(Cl)cc3)n[nH]c2=S)o1`, 2.1%. Under `Cc1cc(OCC(=O)N2CCC(C(=O)O)CC2)c2c3c(c(=O)oc2c1)CCC3` stands -2.02%. Under `O=C(c1c(F)cccc1F)N1CCN(c2cccc(C(F)(F)F)c2)CC1` stands -9.64%; under `Nc1nc(-c2ccccc2)c(-c2ccccc2)s1`, 4.73%; under `Nc1nc(-c2ccccc2)c(N=Nc2ccc(Cl)cc2)s1`, 11.4%. Take `Nc1nc(-c2ccccc2)c(N=Nc2cccnc2)s1`: the inhibition is 18%. For `Nc1ccc(N=Nc2ccccc2Cl)c(N)n1`, the inhibition was 26.8%. With `C=C(C)COc1ccc(-c2[nH]ncc2-c2ccc(OC)cc2)c(O)c1`, the inhibition is 9.07%.

With `CC(=O)c1sc(NC(=O)C2CCCN2S(=O)(=O)c2ccccc2F)nc1C` (stereo not given), the inhibition is -3.2%. With `COc1cc(C)ccc1OCCCOc1c(Cl)cccc1Cl`, the inhibition is -6.86%.

Turning to `CC(C)c1ccc(/C=C2\CC/C(=C\C=N\N(C)C)C2=O)cc1`, the inhibition is 2.58%. Under `CN(C)/N=C/C=C1\CC/C(=C\c2ccc(Br)cc2)C1=O` stands 5.12%; under `O=C(Nc1sc2c(c1C(=O)N1CCOCC1)CCCCC2)c1cccnc1`, 1.63%. Under `Cc1nccn1CC(=O)N/N=C/c1cccs1` stands -26.6%. Under `COc1cccc(/C=N/NC(=O)Cn2ccnc2C)c1` stands -3.78%. For `Cc1nccn1CC(=O)N/N=C/c1c[nH]c2ccccc12`, the inhibition is -1.01%.

Take `Cc1nccn1CC(=O)N/N=C/c1cccc(O)c1`: the inhibition was -4.69%. As for `COc1ccc(/C=N/N=C2/NC(=O)C(c3ccccc3)(c3ccccc3)S2)cc1`, the inhibition was 9.74%. Under `Cc1cccc(OCc2nnc(SCC(=O)Nc3cccc(C(=O)N4CCOCC4)c3)n2C)c1` stands -2.72%; under `CN(CC(=O)Nc1ccccc1Br)C(=O)COc1cccc2c1OC(C)(C)C2`, -2.61%; under `Cc1cc(OCC(=O)N(C)C2CCCCC2)ccc1Cl`, 1.86%. Under `COc1ccc(C2CC(c3cccs3)=NN2C(=O)CSc2nc(=O)n3ccccc3n2)cc1` (stereo not given) stands -0.56%; under `Cc1ccc(NC(=O)CN2C(=O)CN=C(c3ccccc3)c3cc(Cl)ccc32)cc1`, 24.3%; under `CN(C)c1ccc(NC(=O)CN2C(=O)CN=C(c3ccccc3)c3ccccc32)cc1`, -10.1%.

Consider `c1ccc(CNc2nc(-c3ccccn3)nc3ccccc23)cc1`, for which the inhibition is 24.8%. Under `Oc1ccccc1-c1nc(NCc2ccco2)c2ccccc2n1` stands -19.2%.

As to `c1ccc(N2CCN(c3nc(-c4ccccn4)nc4ccccc34)CC2)cc1`, the inhibition is 18.4%. Under `c1ccc(CCNc2nc(-c3ccccn3)nc3ccccc23)cc1` stands 21%. In the case of `CN1CCN(c2nc(-c3ccccn3)nc3ccccc23)CC1` it was 10.9%; in that of `C/C(=N\Nc1nc(-c2ccccn2)nc2ccccc12)c1ccc(F)cc1`, 0.16%. Under `CCCN(CCC)c1nc(-c2ccccn2)nc2ccccc12` stands 10.6%; under `CCC(C)Nc1nc(-c2cccc(OC)c2O)nc2ccccc12` (stereo not given), 4.38%.

With `Cc1noc(C)c1C(=O)OCC(=O)Nc1ccc(N2CCOCC2)cc1`, the inhibition is 5.46%.

As for `O=C(Nc1ccc(OC(F)F)cc1)c1cc(S(=O)(=O)N2CCOCC2)ccc1N1CCCC1`, the inhibition is -1.31%. For the molecule `Cc1[nH]c2ccccc2c1C(=O)CNc1nccs1`, the inhibition is -1.86%. Under `Cc1cccc(-c2nc(C#N)c(N3CCCCC3)o2)c1` stands 3.65%; under `COc1ccc(C2(OC)Oc3cc(OC)ccc3C(=O)C2(O)OC)cc1` (stereo not given), -14.3%; under `COC(=O)c1ccccc1NC(=O)C1CCN(S(C)(=O)=O)CC1`, -15.6%. Under `CCCCCN(C(=O)CCC(=O)OCC(=O)c1cccc(OC)c1)c1c(N)n(CCCC)c(=O)[nH]c1=O` stands -2.41%; under `OCCNCCO`, -1.33%.

For `O=C(O)CCNc1ccc(NCCC(=O)O)c2c1C(=O)c1ccccc1C2=O`, the inhibition was 22.7%. Under `O=C(O)c1ccccc1NCCO` stands -4.36%. Under `O=C1c2cccc(NCCNCCO)c2C(=O)c2cccc(NCCNCCO)c21` stands 28%; under `Cc1ccc(C2/C(=C(\O)c3c(C)nc4ccccn34)C(=O)C(=O)N2CCN(C)C)o1` (stereo not given), -13.9%; under `COc1ccc(NC(=O)COC(=O)CCCOc2ccc(Cl)cc2Cl)cc1Cl`, -5.19%. In the case of `Cc1[nH]nc2c1C(c1cnn(C)c1)C(C#N)=C(N)O2` (stereo not given) it was -1.46%; in that of `Cc1ccc(NS(=O)(=O)c2cc([N+](=O)[O-])ccc2NNC(=S)Nc2cc(C)ccc2C)c(C)c1`, 21.2%; in that of `COc1ccc(NC(=S)NNc2ccc([N+](=O)[O-])cc2S(=O)(=O)Nc2ccc(C)cc2C)cc1`, 17.3%. On to `Cc1cc(C)nc(NC(=NCc2ccc3c(c2)OCO3)NC(=O)Nc2ccccc2)n1`, for which the inhibition is 12.4%. For the molecule `O=S(=O)(NC1CCC(NS(=O)(=O)c2c(F)cccc2F)CC1)c1ccc2c(c1)OCCO2` (stereo not given), the inhibition was 6.49%. Under `Nc1nc(N)c(N=Nc2ccc(C(=O)O)cc2)c(N)n1` stands 17.8%. Under `O=C(O)c1ccc(N/N=C/c2ccnc3ccccc23)cc1` stands 12.7%; under `CC(=NCCN1CCOCC1)c1c(O)n(-c2ccccc2C)c(=O)[nH]c1=O`, 5.2%; under `COc1ccccc1Nc1ccc(S(=O)(=O)N2CCCCC2)cc1[N+](=O)[O-]`, 22.4%.

With `COc1cc(Nc2ccc(S(=O)(=O)N3CCN(C)CC3)cc2[N+](=O)[O-])cc(OC)c1`, the inhibition was 18.2%. For `COc1ccc(Nc2ccc(S(=O)(=O)N3CCCCC3)cc2[N+](=O)[O-])cc1`, the inhibition was 21%.

With `COc1ccc(Nc2ccc(S(=O)(=O)N3CCCCC3)cc2[N+](=O)[O-])cc1Cl`, the inhibition is 21%.
